Rows were chosen to be rich in hits. Some 2.4% of all compounds tested hit in one or more screens of this group.
D2 PAM-1 – HTS Assay for Positive Allosteric Modulators of the Human D2 Dopamine Receptor: Primary Screen for Potentiators; HEK293 T-REx D2, calcium flux, EC20 dopamine potentiation; 340,000 tested, 0.34% active; D(2) dopamine receptor (Homo sapiens), P14416; AID 485347, 2010; potentiation, % at 10 µM;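 active means potentiation over 3 SD above the plate norm, cut at about 30% in these data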; further: 0% is about no effect
Target sequence (P14416 whole entry, looked up): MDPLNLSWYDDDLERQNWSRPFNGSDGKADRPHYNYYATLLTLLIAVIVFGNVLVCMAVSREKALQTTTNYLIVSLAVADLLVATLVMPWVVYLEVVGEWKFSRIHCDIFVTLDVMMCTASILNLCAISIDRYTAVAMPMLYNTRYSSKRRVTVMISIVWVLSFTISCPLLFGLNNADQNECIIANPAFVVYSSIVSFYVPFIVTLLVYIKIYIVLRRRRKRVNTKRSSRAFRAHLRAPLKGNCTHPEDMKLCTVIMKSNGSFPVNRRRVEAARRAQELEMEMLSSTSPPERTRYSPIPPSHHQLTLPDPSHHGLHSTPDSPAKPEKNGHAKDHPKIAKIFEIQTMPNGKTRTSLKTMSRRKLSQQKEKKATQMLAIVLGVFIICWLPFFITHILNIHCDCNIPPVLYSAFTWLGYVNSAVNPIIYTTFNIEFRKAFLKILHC
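Using a no-wash calcium dye in inducible, force-coupled HEK293 Trex cells expressing D2, we tracked fluorescence each second for 180 s after compound, then for 180 s after EC20 dopamine to detect augmented signalling.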
D2 PAM-2 – Beta-Arrestin HTS for Positive Allosteric Modulators of the Human D2 Dopamine Receptor: Potentiators. D(2) dopamine receptor (Homo sapiens), P14416. DiscoveRx D2 beta-arrestin cells, luminescence, 90 min; 100% = 57 uM dopamine signal. potentiation, % (test concentration not listed). 360,000 tested, 0.23% active; in the data active means potentiation above about 50%
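PathHunter D2 cells, attached overnight at 37 deg C, received compound in DMSO plus dopamine at EC20 (50 nM final) for 90 min at 37 deg C. Beta-arrestin recruitment was read as luminescence after 1 h with detection reagent at ambient temperature.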
D2 ag-1 – HTS Assay for Allosteric Agonists of the Human D2 Dopamine Receptor: Primary Screen for Agonists; HEK293 T-REx D2 cells, calcium flux agonist mode; activation, % at 2 µM; 340,000 tested, 0.53% active;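 active means activation over 3 SD above normal in the single-dose calcium agonist read, cut at about 30% in these data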; further: 0% is about no effect
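Calcium-flux readout, 1 cycle/sec over 180 s following compound pin transfer, in inducible HEK293 Trex D2 cells (force-coupled); dopamine controls included. Positive calcium responses during this window marked compounds as potential agonists.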
D2 ag-2 – Beta-Arrestin HTS for Positive Allosteric Modulators of the Human D2 Dopamine Receptor: Agonists. AID 624465, 2012. activation, % (test concentration not listed). D(2) dopamine receptor (Homo sapiens), P14416. DiscoveRx PathHunter D2 beta-arrestin, luminescence, 90 min; 100% = 57 uM dopamine signal. 360,000 tested, 0.084% active; in the data active means activation above about 40%
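Agonist mode: compounds alone added to overnight-plated D2 PathHunter cells for 90 min at 37 C, with 57 uM final dopamine (EC100) defining full response. Beta-arrestin recruitment detected by chemiluminescent reagent, read after 1 h at ambient temperature.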
D2 antag – HTS Assay for Allosteric Antagonists of the Human D2 Dopamine Receptor: Primary Screen for Antagonists | D(2) dopamine receptor (Homo sapiens), P14416 | 340,000 tested, 2% active | inhibition, % at 10 µM | HEK293 TREx D2 cells, calcium flux, dopamine EC80; in the data active means inhibition above about 30%; inactive means below that, where a call was filed; further: 0% is about no effect
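Calcium flux kinetic readout in an inducible HEK293 TREx D2 line plated overnight at 30 C. After 180 s compound exposure, an EC80 dopamine challenge follows with another 180 s kinetic read to detect antagonism.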
The depositor's hits bear a star; · = not tested or not shown.

SMILES | D2 PAM-1 | D2 PAM-2 | D2 ag-1 | D2 ag-2 | D2 antag
CN(Cc1ccccc1)C(=C(Cl)Cl)/C(=C1/NCCN1C)[N+](=O)[O-] | 2 | -7 | 0 | -1 | 7
CN(C)S(=O)(=O)N1CCCN(S(=O)(=O)N(C)C)CC1 | 42* | -10 | 1 | -2 | -6
CCOC(=O)c1ccc(NC(=O)CSC2=NC(=O)C(CC)C(=O)N2)cc1 (stereo unspecified) | 4 | -14 | 1 | -3 | 47*
CCOC(=O)c1c(C)[nH]c(C)c1S(=O)(=O)N1CCC(C(=O)Nc2cc(Cl)ccc2OC)CC1 | 13 | · | 0 | · | ·
Cc1nn(CC(C)C(=O)N2CCN(S(=O)(=O)c3ccc(Cl)cc3)CC2)c(C)c1C (stereo unspecified) | -16 | -3 | 2 | -4 | 32*
COc1ccc(-c2nc(-c3ccncc3)no2)c(OC)c1 | 14 | -14 | 0 | 1 | 58*
O=S(=O)(c1ccc(SCCOc2cccc(Br)c2)nc1)N1CCCC1 | -3 | -29 | 0 | -2 | 42*
COc1cc(NC(c2ccccc2)c2ccccc2)cc(OC)c1OC | 0 | 2 | 0 | -6 | 4
CCOc1ccc(CCNC(=O)CCCc2nnc3n(CC(C)C)c(=O)c4sccc4n23)cc1 | 0 | · | 0 | · | ·
COc1ccc(NC(=O)CN(C)C(=O)c2oc3ccccc3c2C)cc1 | -3 | -3 | -1 | -1 | 31*
COc1cccc(NC(=O)C2CC(=O)N(c3ccc(Br)cc3)C2)c1 (stereo unspecified) | -8 | · | -1 | · | ·
CCn1c2c(c(=O)n3ncc(C(=O)Nc4ccc(C(=O)OC)cc4)c13)CN(Cc1ccc(OC)cc1)CC2 | 0 | · | -1 | · | ·
Cc1coc2c1c(C)cc1oc(=O)c(CC(=O)NCCCCCC(=O)O)c(C)c12 | 46* | 7 | 0 | 1 | 2
CCC(C)n1c(=O)c2sccc2n2c(CCCC(=O)N3CCN(c4ccccc4)CC3)nnc12 (stereo unspecified) | 1 | · | 1 | · | ·
CCc1ccc(-n2nc(CO)c(C(=O)NCc3ccccn3)n2)cc1 | 4 | · | · | · | ·
CCC(Oc1ccc(C)cc1)C(=O)Nc1ccc(S(=O)(=O)Nc2nccs2)cc1 (stereo unspecified) | 42* | -6 | 2 | -3 | 14
Cc1ccc(CN2CCN(CCC(C)C)C(CCO)C2)s1 (stereo unspecified) | -25 | -18 | 0 | -3 | 57*
Cc1ccc(NC2=C(NCCO)C(=O)c3ccccc3C2=O)cc1 | 10 | 60* | 0 | 8 | -4
COC(=O)c1cc(NC(=O)CN(c2ccccc2OC)S(=O)(=O)c2ccccc2)ccc1Cl | -4 | -7 | 1 | -2 | 36*
Cc1cccc(NC(=S)NC2CC3CCCC(C2)N3Cc2cccs2)c1 (stereo unspecified) | -22 | -30 | 1 | 1 | 77*
Cc1nc2c(C(=O)NCCC(C)C)c[nH]n2c(=O)c1Cc1ccccc1F | 5 | 5 | 1 | 3 | 37*
COCCCN(Cc1ccco1)C(=O)c1cc2c(s1)-c1ccccc1OC2 | 15 | · | 0 | · | ·
O=c1oc2ccccc2c(Nc2ccc(O)cc2)c1[N+](=O)[O-] | -5 | -4 | 1 | -3 | -13
COc1ccc(C(C)=O)c(OC(=O)c2ccco2)c1 | 39* | 2 | 1 | -10 | 19
CCOc1ccc(S(=O)(=O)NCC(c2ccc(N(C)C)cc2)N2CCCC2)cc1 (stereo unspecified) | 2 | · | -4 | · | ·
SMILES | D2 PAM-1 | D2 PAM-2 | D2 ag-1 | D2 ag-2 | D2 antag
Cc1cccc(NC(=O)Cn2c(=O)n(CCCCCC(=O)NCc3ccc4c(c3)OCO4)c(=O)c3sccc32)c1 | -6 | · | 0 | · | ·
CCOc1cc(/C=C2\COc3ccccc3C2=O)cc(Br)c1OCC(=O)N(C)C | -1 | -5 | 11 | -1 | 44*
Cc1cc(C)n2nc(C(=O)NCCc3ccccc3)nc2n1 | 10 | -3 | 1 | 3 | -2
CSc1ncc2c(n1)-c1ccccc1N(Cc1ccccc1)S2(=O)=O | -6 | · | 0 | · | ·
CCOc1ccc(NC(=O)Cn2c(=O)n(Cc3ccccc3)c(=O)c3sc4ccccc4c32)cc1 | -3 | · | 1 | · | ·
COc1ccc(NC(=O)C2=C(C)Nc3nc(SCc4ccc(Cl)cc4)nn3C2c2cccc(OC)c2OC)cc1 (stereo unspecified) | -8 | · | 0 | · | ·
CCCCn1cnc2c(=S)nc(N)[nH]c21 | 5 | -5 | 1 | 3 | 5
COc1cc2[nH]c(=O)n(CCCC(=O)N3CC=C(c4ccccc4)CC3)c(=O)c2cc1OC | 4 | -1 | 1 | -3 | 3
CCCn1cc(S(=O)(=O)CC(=O)Nc2ccc(OC)cc2OC)c2ccccc21 | -2 | 68* | -1 | 9 | 4
C=CCN1C(=O)/C(=C/c2ccc(OC(C)=O)c(OCC)c2[N+](=O)[O-])SC1=S | 10 | 5 | 9 | 3 | 30*
Cn1c2ccccc2c(=O)c2c(=O)n(Cc3ccco3)c(-c3ccc(F)cc3)nc21 | 9 | -7 | -1 | -4 | -7
CCOC(=O)C1(CC2CC2)CCN(Cc2cn(C)c3ccccc23)CC1 | -13 | -11 | -1 | -2 | 30*
COc1ccc(Nc2nc(C(=O)N3CCc4ccccc4C3)cs2)cc1 | 25 | -6 | 0 | -5 | 81*
Cc1ccc2cc(CN(CC3CCCO3)C(=S)NCc3ccco3)c(=O)[nH]c2c1C (stereo unspecified) | 5 | -5 | -1 | -11 | 33*
CCN1C(=O)c2ccccc2S(=O)(=O)c2ccc(C(=O)NCc3ccc(C)cc3)cc21 | -5 | · | 0 | · | ·
C[C@H](N)c1nnc(SCC(=O)c2ccc(Cl)cc2)o1 | 8 | 10 | 2 | 1 | 40*
COc1ccc(C2Nc3ccccc3C(=O)N2c2ccccc2)cc1CN1CCOCC1 (stereo unspecified) | -1 | -13 | 0 | 4 | 30*
CCCn1c(-c2cccc([N+](=O)[O-])c2)nc2c1c(=O)[nH]c(=O)n2Cc1ccccc1 | 10 | -1 | 2 | -4 | -5
CC(=O)c1ccc(N2CCN(C(=O)c3cc4cc5cc(C)ccc5nc4s3)CC2)cc1 | 14 | · | 0 | · | ·
Cc1cc(O)c(CN2CCN(c3ccccc3)CC2)c2oc(=O)cc(C)c12 | 3 | · | · | · | ·
O=C1CC(c2ccc(Cl)cc2)CC(O)=C1C=NCCN1CCNCC1 (stereo unspecified) | 1 | · | 1 | · | 53*
COc1ccc(NC(=O)CSc2ncnc3sc(C)cc23)cc1 | -5 | -2 | -1 | 0 | 32*
CCN(CC)S(=O)(=O)c1ccc(C(=O)OCn2c(SC)nnc(C)c2=O)cc1 | -5 | 7 | 0 | 7 | 35*
COc1ccc(NS(=O)(=O)c2cccc(NC(=O)NC3CCCCC3)c2)cc1 | -8 | -11 | 0 | -3 | -10
O=C(Cn1nc2c(cc1=O)CCCC2)NCc1ccccc1Cl | 8 | · | 2 | · | ·
